# Source: PubChem BioAssay (NCI)
# Several values for one entry are separate records, joined by “and”; a condition that tells them apart may be missing. Identical values can stand only once. This is part of a sample that, as a whole, favours compounds with a hit. Of some 83,000 tested, about 20% had one in any assay.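 In brief: 96-well plates, 48 h treatment, single concentration, percent growth endpoint.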 Activity calls are given as the source filed them. Rule for the calls: active = growth percent below 10; inactive = the rest.
# Test system: HL-60(TB) leukemia
# Experiment: NCI-60 one-dose screen, 48 h (100 = growth as untreated, 0 = no growth, -100 = all killed)
# Settings: 10 µM unless noted
row,Structure (SMILES),growth
1,N/C(=N\C(N)=N\c1nc2ccccc2s1)c1cccc(Br)c1,95.4% (inactive)
2,CN1CCN(c2ccc3nc(-c4ccc(OCCCCN5CCN(CCCCN6C(=O)c7cccc8cccc(c78)C6=O)CC5)cc4)[nH]c3c2)CC1,16.6% (inactive)
3,CCN(CC)c1ccc(N=O)cc1,33.1% (inactive)
4,COc1ccc(/C=C/C(=O)Nc2cccnc2Nc2ccc(F)cc2)cc1,84.3% (inactive)
5,C=CCOc1ccc2c(c1)CC=C1[C@@H]2CC[C@]2(C)C(=O)/C(=N/O)C[C@@H]12,22.7% (inactive)
6,COc1ccc(-c2cc(-c3ccc(Cl)cc3)c(C#N)c(=O)n2CCCCC(=O)Nc2ccccc2N)cc1,3.34% (active)
7,O=C(NNC(=O)c1ccc(-n2cc(-c3ccccc3)nn2)cc1)Nc1ccccc1,95.4% (inactive)
8,COc1cc(CN2CCC(N3CCCC3=O)c3ccccc32)cc(OC)c1OC (centres undefined),56.4% (inactive)
9,Nc1ccccc1NC(=O)CCCCC(=O)Nc1ccc2c(c1)/C(=C/c1ccc[nH]1)C(=O)N2,89.6% (inactive)
10,O=[N+]([O-])c1ccc(S(=O)Cc2ccccc2)c([N+](=O)[O-])c1 (centres undefined),56.4% (inactive) and -7.5% (active)
11,C#C[C@@]1(O)[C@@H](CO)O[C@@H](n2cc(F)c3c(N)ncnc32)[C@@H]1O,-22.8% (active)
12,COc1cc(C(=O)NC(=S)NCc2ccncc2)cc(OC)c1OC,89.7% (inactive)
13,O=c1[nH]cc(Cl)cc1O,75.9% (inactive)
14,CCCCCCCOc1c(OC)cc(C2CC(=O)Nc3c2c(C)nn3-c2nc3ccccc3[nH]2)cc1OC (centres undefined),10.5% (inactive)
